Laboratory results as given in PubChem BioAssay (Tox21).
Results filed as inconclusive are left out. Calls of active or inactive are those of the source. Calls follow the shape of the full dose curve. Residues, ends and D or L forms follow the SMILES beside them.

Legend:
[1] = molecular target: Acetylcholinesterase (Homo sapiens) (UniProt P22303); test: Acetylcholinesterase (AChE) small molecule antagonists: colormetric cell-based qHTS assay (AID 1347395); also: nearly all actives have a fitted effect of over 30% in size; also: potency is read from the fitted curve at half-maximal effect
Chain of Acetylcholinesterase (Homo sapiens) (P22303 whole entry, looked up): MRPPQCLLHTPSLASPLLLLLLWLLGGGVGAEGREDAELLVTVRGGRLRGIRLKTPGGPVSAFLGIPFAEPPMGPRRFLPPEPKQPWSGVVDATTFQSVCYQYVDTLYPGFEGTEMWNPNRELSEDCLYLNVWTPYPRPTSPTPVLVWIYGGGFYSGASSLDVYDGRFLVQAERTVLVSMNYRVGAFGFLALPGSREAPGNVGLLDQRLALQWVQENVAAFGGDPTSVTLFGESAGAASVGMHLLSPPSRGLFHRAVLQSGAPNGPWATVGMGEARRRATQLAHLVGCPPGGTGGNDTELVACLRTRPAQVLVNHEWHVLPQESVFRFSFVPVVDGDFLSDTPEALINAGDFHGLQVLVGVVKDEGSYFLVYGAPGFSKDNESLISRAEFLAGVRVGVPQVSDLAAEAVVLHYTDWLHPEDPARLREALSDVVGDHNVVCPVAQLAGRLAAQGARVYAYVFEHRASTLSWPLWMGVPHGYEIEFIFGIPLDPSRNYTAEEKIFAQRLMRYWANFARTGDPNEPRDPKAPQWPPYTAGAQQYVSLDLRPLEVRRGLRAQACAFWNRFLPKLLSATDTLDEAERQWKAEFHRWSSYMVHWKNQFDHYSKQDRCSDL
Procedure, shortened: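 Quantitative HTS in attached SH-SY5Y cells: 30 min compound exposure, then 90 min with acetylthiocholine and DTNB at 37 C; colour from thiocholine reports AChE activity.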

[2] = molecular target: Acetylcholinesterase (Homo sapiens) (UniProt P22303); test: Acetylcholinesterase (AChE) small molecule antagonists: enzyme-based qHTS assay (AID 1347397); settings: Potency: AChE enzyme activity inhibition; outcome: AChE enzyme activity inhibition; also: nearly all actives have a fitted effect of over 55% in size; also: potency is read from the fitted curve at half-maximal effect
Procedure, shortened: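 Enzyme inhibition was scored from DTNB-detected thiocholine formed by recombinant human AChE acting on acetylthiocholine. The 30 min compound preincubation and 10 min substrate reaction were both run at room temperature, with DMSO as vehicle control.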

[3] = molecular target: Acetylcholinesterase (Homo sapiens) (UniProt P22303); test: Acetylcholinesterase (AChE) small molecule antagonists: fluorescence cell-based qHTS assay (AID 1347398); settings: Potency: AChE activity; outcome: AChE activity; also: nearly all actives have a fitted effect of over 50% in size; also: potency is read from the fitted curve at half-maximal effect
Procedure, shortened: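 Endogenous acetylcholinesterase of SH-SY5Y neuroblastoma cells is measured in situ. After overnight attachment and 30 min compound exposure, cells receive acetylthiocholine and Thiolite Green; fluorescence is read after 40 min at room temperature.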

[4] = molecular target: Acetylcholinesterase (Homo sapiens) (UniProt P22303); test: Acetylcholinesterase (AChE) small molecule antagonists: enzyme-based qHTS assay with human liver microsomes (AID 1347399); settings: Potency: qHTS inhibition; outcome: qHTS inhibition; also: nearly all actives have a fitted effect of over 60% in size
Procedure, shortened: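 Recombinant human AChE (50 mU/mL in the enzyme mix) and human liver microsomes (0.25 mg/mL final) were preincubated with compound and NADPH (0.25 mg/mL final) for 30 min at 37 C. Acetylthiocholine/DTNB was then added; thiocholine was read colorimetrically after 10 min at room temperature.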

Measured: Potency

CC(O)COC(C)(C)C (centres undefined)
inactive: all assays above

C/C=C(\C)C#N
inactive: all assays above

COc1ccccc1N1CCN(CCCNc2cc(=O)n(C)c(=O)n2C)CC1
inactive: all assays above

CC(=O)N[C@@H](CO)C(=O)N[C@@H](CC(=O)O)C(=O)N[C@@H](CCCCN)C(=O)N1CCC[C@H]1C(=O)O (Ac-SDKP-OH)
inactive: all assays above

Nc1ccc(NCCO)c([N+](=O)[O-])c1
inactive: [4]
active: [1] 35.6 µM | [2] 71 µM | [3] 35.6 µM

CC(=O)OCCc1ccccc1
inactive: all assays above

CCC(Cl)C(Cl)C(Cl)CC(Cl)C(Cl)C(C)Cl (centres undefined)
inactive: all assays above

C#C[C@]1(OC(C)=O)CC[C@H]2[C@@H]3CCC4=C[C@@H](OC(C)=O)CC[C@@H]4[C@H]3CC[C@@]21C
inactive: all assays above

NC(=O)Nc1ccc(Cl)c(Cl)c1
inactive: all assays above

CCCCOC(=O)C(C)CC (centres undefined)
inactive: all assays above

CC1=C(CC(=O)O)c2cc(F)ccc2/C1=C\c1ccc(S(C)(=O)=O)cc1
inactive: all assays above

COc1ccc([C@@H]2Sc3ccccc3NC(=O)[C@@H]2O)cc1
inactive: all assays above

CCCCCCCCC(=O)Cl
inactive: all assays above

CCCCNCCCC
inactive: all assays above

CC(C)Cc1ccc(C(C)C(=O)OCc2ccccn2)cc1 (centres undefined)
inactive: all assays above

c1ccc2sc(SN(C3CCCCC3)C3CCCCC3)nc2c1
inactive: all assays above

CN1CCN(C(=O)C2CCCCC2)CC1
inactive: all assays above

O=C(O)C1CCC1
inactive: all assays above

CCOC(=O)C1=NN(c2ccc(Cl)cc2Cl)C(C)(C(=O)OCC)C1 (centres undefined)
inactive: all assays above

C=C(C)CCCC(C)CCO (centres undefined)
inactive: all assays above

CC(S)C(=O)NCC(=O)O (centres undefined)
inactive: all assays above
